In PubChem BioAssay (NCI):
Compounds without any hit were thinned out: in the full panel of roughly 83,000, 20% have a hit.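 Percent growth is the endpoint: 0 to 100 indicates growth inhibition (40 means 60% inhibition), 0 means no net growth, and negative values indicate cell death.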 Values without a mark were called inactive. Activity calls are given as the source filed them. Rule for the calls: active = growth percent below 10; inactive = the rest.

Test system: A498 renal
Test: NCI-60 one-dose screen, 48 h (100 = growth as untreated, 0 = no growth, -100 = all killed)
Conditions: 10 µM unless noted

**Q.** Which growth does the source give for COc1ccc(C(O)c2cc3c(N)c(C(=O)Nc4cccc(Br)c4)sc3nc2C)cc1 (stereo not given) here?
**A.** -9.2% (active)

**Q.** Which growth does the source give for CC/C(=C(/c1ccc(Cl)cc1)c1ccc(OCCN2CCCCC2)cc1)c1ccc(OC)cc1 here?
**A.** 118%

**Q.** With CCOC(=O)c1c2c(n3cccc(F)c13)C(=O)c1ncccc1C2=O as the molecule, how does the growth read?
**A.** 24%

**Q.** CC(=O)O[C@@H]1C[C@]2(C(C)C)O[C@@]1(C)[C@@H]1CCC(C)=C1[C@@H]2OC(=O)/C=C/c1ccccc1 was tested. Which growth did it give?
**A.** -4.32% (active)

**Q.** O=C(O)c1ccc(-n2cc(/C=N/Nc3ccccc3)c(-c3ccc(F)cc3F)n2)cc1 was tested. Which growth did it give?
**A.** 81.7%

**Q.** For O=C(NCc1ccc(Cl)cc1Cl)C1CCC(=O)N1c1cccs1 (stereo not given), which growth is on record?
**A.** 85.2%

**Q.** With CCSc1oc(-c2ccccc2)nc1[P+](c1ccccc1)(c1ccccc1)c1ccccc1 as the molecule, how does the growth read?
**A.** -32.8% (active)

**Q.** How did the growth turn out when O=C1C(=O)N(Cc2ccc(-c3ccccc3)cc2)c2ccc(OC(F)(F)F)cc21 was run?
**A.** 84.8%

**Q.** For Cc1nc2sc(C(=O)Nc3ccc(Br)cc3)c(N)c2cc1C(O)c1ccccc1 (stereo not given), which growth is on record?
**A.** 51.9%

**Q.** With O=C(Cn1cc(CSc2nc3ccccc3o2)nn1)Nc1ccc(F)cc1F as the molecule, how does the growth read?
**A.** 112%

**Q.** Which growth does the source give for COC(=O)c1nc(-c2ccc(C)cc2)oc1S(=O)(=O)c1cccc(OC)c1 here?
**A.** 102%

**Q.** COc1ccc(C/C(C)=C(/c2ccc(OCCN(C)C)cc2)c2ccc(OC(=O)NCc3ccccc3)cc2)cc1 was tested. Which growth did it give?
**A.** 85.7%

**Q.** With COc1ccc(/C=C(\C#N)n2nnc3cc(F)c(F)cc32)cc1 as the molecule, how does the growth read?
**A.** 76.2%

**Q.** How did the growth turn out when COC(=O)c1c2c(c(C)[n+]([O-])c1C)C(=O)C(NCc1cccc(OC)c1)=CC2=O was run?
**A.** 108%

**Q.** Which growth does the source give for COc1ccc(-c2nc3cc(C(=O)NCc4ccccc4)ccc3n2C2CCCCC2)cc1 here?
**A.** 82.4%

**Q.** For CCN(CC)CCn1c2ccc(OC)cc2c2sc3cc(OC)ccc3c(=O)c21, which growth is on record?
**A.** 15.6%

**Q.** COc1ccc(C(=O)N2c3ccccc3Sc3ccccc32)c(OC)c1 was tested. Which growth did it give?
**A.** 5.16% (active)

**Q.** With CCN1CCN(C(=O)[C@]23CCC(C)(C)C[C@@H]2C2=CC[C@@H]4[C@@]5(C)CCC(=O)C(C)(C)[C@@H]5CC[C@@]4(C)[C@]2(C)CC3)CC1 as the molecule, how does the growth read?
**A.** -7.95% (active)

**Q.** How did the growth turn out when Clc1ccc2c(NC3CCC(N4CCOCC4)CC3)ccnc2c1 (stereo not given) was run?
**A.** 75.5%

**Q.** For CCCOC(=O)Nc1nc2ccc(SCC(C)C)cc2s1, which growth is on record?
**A.** 40.8%

**Q.** With COc1ccc(Nc2ncc(Br)c(NCCCNC(=O)c3cccs3)n2)cc1 as the molecule, how does the growth read?
**A.** 51.7%

**Q.** For N#Cc1c(-c2ccccc2)cc(-c2ccc(Nc3nc(Nc4ccc(Cl)cc4)nc(Nc4ccc(Cl)cc4)n3)cc2)nc1N, which growth is on record?
**A.** 81.8%

**Q.** With COC(=O)c1c(C)c2n(c1C)C(=O)C(c1ccccc1)=C2 as the molecule, how does the growth read?
**A.** 84.2%

**Q.** COc1ccc(Nc2ncc(Br)c(NCCCNC(=O)C3CCCC3)n2)cc1 was tested. Which growth did it give?
**A.** 54.6%

**Q.** How did the growth turn out when C=CCn1c(C)nc2ccc(Nc3nc(Nc4ccc5nc(C)n(CC=C)c5c4)c4ccccc4n3)cc21 was run?
**A.** 99.5%

**Q.** O=C(O)c1cn(C2CC2)c2cc(N3CCN(Cc4ccc5ccccc5c4O)CC3)c(F)cc2c1=O was tested. Which growth did it give?
**A.** -7.61% (active)

**Q.** N#C/C(=C\c1c(-c2ccccc2)[nH]c2ccccc12)C(N)=O was tested. Which growth did it give?
**A.** 73.7%

**Q.** Which growth does the source give for COc1ccc(C2CC(c3ccc(Nc4nc(Nc5ccccc5)nc(Nc5ccccc5)n4)cc3)=NN2C(C)=O)cc1 (stereo not given) here?
**A.** 95.5%

**Q.** With COc1cc2c(c(OC)c1OC)CCC(c1cccc(C(=O)Nc3cccc(Cl)c3)c1)O2 (stereo not given) as the molecule, how does the growth read?
**A.** 6.84% (active)

**Q.** With COc1cc(OCc2cccc(Br)c2C)cc(OC)c1C=O as the molecule, how does the growth read?
**A.** -88.7% (active)

**Q.** Which growth does the source give for COC1=CC(c2ccc[nH]2)=N/C1=C\c1[nH]c(C)c(C(=O)OC(C)C)c1C here?
**A.** -37.8% (active)

**Q.** With CCCc1c(OC(=O)c2ccccc2)nc2[nH]c(=O)sc2c1C as the molecule, how does the growth read?
**A.** 108%

**Q.** Which growth does the source give for CN(C)c1ccc(-c2c(C#N)c(N)nn2C(=O)c2ccc(NC(=O)c3ccccn3)cc2)cc1 here?
**A.** 96.6%

**Q.** CC1CCN(CCOc2ccc(CNc3ccc4nc(CCC5CCCCC5)[nH]c4c3)cc2)CC1 was tested. Which growth did it give?
**A.** 2.94% (active)

**Q.** Which growth does the source give for COc1cc2c(cc1OCCCN1CCN(CCCOc3cc4c(cc3OC)C(=O)N3CCC[C@H]3C=N4)CC1)C=CC(C)(C)O2 here?
**A.** -100% (active)

**Q.** For Oc1c(I)cc(I)cc1CNCCN(Cc1ccccn1)Cc1ccccn1, which growth is on record?
**A.** -88.2% (active)

**Q.** How did the growth turn out when O=CN1N=C(c2cccc(Nc3ccnc4cc(Cl)ccc34)c2)CC1c1ccccc1 (stereo not given) was run?
**A.** 5.63% (active)

**Q.** For COc1cc2c(cc1OC)C(C)N(S(N)(=O)=O)CC2 (stereo not given), which growth is on record?
**A.** 102%

**Q.** CCCC/C(CC)=N\NS(=O)(=O)c1ccc([N+](=O)[O-])cc1 was tested. Which growth did it give?
**A.** 96.3%

**Q.** For O=[N+]([O-])c1ccc(O)cc1Br, which growth is on record?
**A.** 81.6%

Test system: CCRF-CEM leukemia
Test: as above
Conditions: 10 µM unless noted

**Q.** With COc1ccc(C(O)c2cc3c(N)c(C(=O)Nc4cccc(Br)c4)sc3nc2C)cc1 (stereo not given) as the molecule, how does the growth read?
**A.** 14.2%

**Q.** For CC/C(=C(/c1ccc(Cl)cc1)c1ccc(OCCN2CCCCC2)cc1)c1ccc(OC)cc1, which growth is on record?
**A.** 28.8%

**Q.** For CCOC(=O)c1c2c(n3cccc(F)c13)C(=O)c1ncccc1C2=O, which growth is on record?
**A.** 67.3%

**Q.** For CC(=O)O[C@@H]1C[C@]2(C(C)C)O[C@@]1(C)[C@@H]1CCC(C)=C1[C@@H]2OC(=O)/C=C/c1ccccc1, which growth is on record?
**A.** 84.9%

**Q.** Which growth does the source give for O=C(O)c1ccc(-n2cc(/C=N/Nc3ccccc3)c(-c3ccc(F)cc3F)n2)cc1 here?
**A.** 26.6%

**Q.** For O=C(NCc1ccc(Cl)cc1Cl)C1CCC(=O)N1c1cccs1 (stereo not given), which growth is on record?
**A.** 110%

**Q.** CCSc1oc(-c2ccccc2)nc1[P+](c1ccccc1)(c1ccccc1)c1ccccc1 was tested. Which growth did it give?
**A.** 11.1%

**Q.** Which growth does the source give for O=C1C(=O)N(Cc2ccc(-c3ccccc3)cc2)c2ccc(OC(F)(F)F)cc21 here?
**A.** 9.7% (active)

**Q.** With Cc1nc2sc(C(=O)Nc3ccc(Br)cc3)c(N)c2cc1C(O)c1ccccc1 (stereo not given) as the molecule, how does the growth read?
**A.** 43.4%

**Q.** Which growth does the source give for O=C(Cn1cc(CSc2nc3ccccc3o2)nn1)Nc1ccc(F)cc1F here?
**A.** 113%

**Q.** How did the growth turn out when COC(=O)c1nc(-c2ccc(C)cc2)oc1S(=O)(=O)c1cccc(OC)c1 was run?
**A.** -9.09% (active)

**Q.** Which growth does the source give for COc1ccc(C/C(C)=C(/c2ccc(OCCN(C)C)cc2)c2ccc(OC(=O)NCc3ccccc3)cc2)cc1 here?
**A.** 47.2%

**Q.** How did the growth turn out when COc1ccc(/C=C(\C#N)n2nnc3cc(F)c(F)cc32)cc1 was run?
**A.** 24.3%

**Q.** With COC(=O)c1c2c(c(C)[n+]([O-])c1C)C(=O)C(NCc1cccc(OC)c1)=CC2=O as the molecule, how does the growth read?
**A.** 16.3%

**Q.** With COc1ccc(-c2nc3cc(C(=O)NCc4ccccc4)ccc3n2C2CCCCC2)cc1 as the molecule, how does the growth read?
**A.** 76.8%

**Q.** For CCN(CC)CCn1c2ccc(OC)cc2c2sc3cc(OC)ccc3c(=O)c21, which growth is on record?
**A.** 15%

**Q.** With COc1ccc(C(=O)N2c3ccccc3Sc3ccccc32)c(OC)c1 as the molecule, how does the growth read?
**A.** 16.5%

**Q.** For CCN1CCN(C(=O)[C@]23CCC(C)(C)C[C@@H]2C2=CC[C@@H]4[C@@]5(C)CCC(=O)C(C)(C)[C@@H]5CC[C@@]4(C)[C@]2(C)CC3)CC1, which growth is on record?
**A.** 37.5%

**Q.** Which growth does the source give for Clc1ccc2c(NC3CCC(N4CCOCC4)CC3)ccnc2c1 (stereo not given) here?
**A.** 85.5%

**Q.** CCCOC(=O)Nc1nc2ccc(SCC(C)C)cc2s1 was tested. Which growth did it give?
**A.** 22.9%

**Q.** How did the growth turn out when COc1ccc(Nc2ncc(Br)c(NCCCNC(=O)c3cccs3)n2)cc1 was run?
**A.** 16.3%

**Q.** Which growth does the source give for N#Cc1c(-c2ccccc2)cc(-c2ccc(Nc3nc(Nc4ccc(Cl)cc4)nc(Nc4ccc(Cl)cc4)n3)cc2)nc1N here?
**A.** 4.06% (active)

**Q.** COC(=O)c1c(C)c2n(c1C)C(=O)C(c1ccccc1)=C2 was tested. Which growth did it give?
**A.** 92.8%

**Q.** How did the growth turn out when COc1ccc(Nc2ncc(Br)c(NCCCNC(=O)C3CCCC3)n2)cc1 was run?
**A.** 27.1%

**Q.** Which growth does the source give for C=CCn1c(C)nc2ccc(Nc3nc(Nc4ccc5nc(C)n(CC=C)c5c4)c4ccccc4n3)cc21 here?
**A.** -20.8% (active)

**Q.** Which growth does the source give for O=C(O)c1cn(C2CC2)c2cc(N3CCN(Cc4ccc5ccccc5c4O)CC3)c(F)cc2c1=O here?
**A.** 68.2%

**Q.** How did the growth turn out when N#C/C(=C\c1c(-c2ccccc2)[nH]c2ccccc12)C(N)=O was run?
**A.** 66.1%

**Q.** Which growth does the source give for COc1ccc(C2CC(c3ccc(Nc4nc(Nc5ccccc5)nc(Nc5ccccc5)n4)cc3)=NN2C(C)=O)cc1 (stereo not given) here?
**A.** 88.6%

**Q.** With COc1cc2c(c(OC)c1OC)CCC(c1cccc(C(=O)Nc3cccc(Cl)c3)c1)O2 (stereo not given) as the molecule, how does the growth read?
**A.** 37.8%

**Q.** COc1cc(OCc2cccc(Br)c2C)cc(OC)c1C=O was tested. Which growth did it give?
**A.** 77%

**Q.** Which growth does the source give for COC1=CC(c2ccc[nH]2)=N/C1=C\c1[nH]c(C)c(C(=O)OC(C)C)c1C here?
**A.** 13.5%

**Q.** With CCCc1c(OC(=O)c2ccccc2)nc2[nH]c(=O)sc2c1C as the molecule, how does the growth read?
**A.** 103%

**Q.** Which growth does the source give for CN(C)c1ccc(-c2c(C#N)c(N)nn2C(=O)c2ccc(NC(=O)c3ccccn3)cc2)cc1 here?
**A.** 51.5%

**Q.** CC1CCN(CCOc2ccc(CNc3ccc4nc(CCC5CCCCC5)[nH]c4c3)cc2)CC1 was tested. Which growth did it give?
**A.** 11.8%

**Q.** With COc1cc2c(cc1OCCCN1CCN(CCCOc3cc4c(cc3OC)C(=O)N3CCC[C@H]3C=N4)CC1)C=CC(C)(C)O2 as the molecule, how does the growth read?
**A.** -48.6% (active)

**Q.** How did the growth turn out when Oc1c(I)cc(I)cc1CNCCN(Cc1ccccn1)Cc1ccccn1 was run?
**A.** -10.1% (active)

**Q.** For O=CN1N=C(c2cccc(Nc3ccnc4cc(Cl)ccc34)c2)CC1c1ccccc1 (stereo not given), which growth is on record?
**A.** 8.4% (active)

**Q.** With COc1cc2c(cc1OC)C(C)N(S(N)(=O)=O)CC2 (stereo not given) as the molecule, how does the growth read?
**A.** 80%

**Q.** With CCCC/C(CC)=N\NS(=O)(=O)c1ccc([N+](=O)[O-])cc1 as the molecule, how does the growth read?
**A.** 87.1%

**Q.** O=[N+]([O-])c1ccc(O)cc1Br was tested. Which growth did it give?
**A.** 95.2%
